The source of these data is PubChem BioAssay AID897 (National Center for Advancing Translational Sciences (NCATS), 2007).

The other results are listed elsewhere or left out. Where a call stands in place of a potency, no number is given. Records with an inconclusive call do not appear. The source made the active and inactive calls. The call rests on the fitted dose curve; in most records, active means well fitted inhibition curve with a large enough effect in the main read-out, with a control signal flat (not every such curve was filed as active); inconclusive means small, poorly fitted or top-dose-only effect, or a change in a side signal; inactive means no such curve, though single readings can be large or run the other way.

Chain of Caspase-7 (Homo sapiens) (P55210 24-198 limits assumed): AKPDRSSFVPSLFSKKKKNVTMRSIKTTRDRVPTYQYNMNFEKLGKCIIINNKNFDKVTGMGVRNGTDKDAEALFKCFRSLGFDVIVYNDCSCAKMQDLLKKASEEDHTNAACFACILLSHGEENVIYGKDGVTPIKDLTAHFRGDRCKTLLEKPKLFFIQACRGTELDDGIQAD
Chain of Caspase-7 (Homo sapiens) (P55210 207-303 limits assumed): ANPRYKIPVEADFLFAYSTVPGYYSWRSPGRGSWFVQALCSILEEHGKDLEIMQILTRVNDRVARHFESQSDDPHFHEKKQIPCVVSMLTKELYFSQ

This assay addresses Caspase-7 (Homo sapiens) (UniProt P55210). Description: Confirmation Concentration-Response Assay for Allosteric/Competitive Inhibitors of Caspase-7. To be noted: recombinant caspase-7, fluorogenic substrate cleavage; series mostly up to 57.5 µM. From the text:
NIH Molecular Libraries Screening Centers Network [MLSCN]
NIH Chemical Genomics Center [NCGC]
PI Name: Dr. James Wells,
Dr. Enrique Perez-Paya, Dr.Janice Williams, Dr. Dennis Wolan, a person
The caspases (Cysteine Aspartyl Protease) comprise a related family of 14 dimeric proteases that are critical mediators of apoptosis (programmed cell death) and inflammation. The caspases represent an important class of drug targets for stroke, ischemia, cancer and inflammatory diseases. […] One goal of this project was to identify compounds that act as allosteric inhibitors via stabilizing the procaspase form of the enzyme. Previous work in Well's laboratory has shown that such allosteric inhibitors can be identified and these act by binding at the dimer interface of enzyme (Hardy, Lam et al., 2004).
The biochemical assay was configured using purified caspase 7 at a high enzyme concentration to promote formation of the homodimers and thus facilitate the identification of allosteric inhibitors. […] After initiation of the assay with substrate the plates were rapidly read using an automated robotic system (Kalypsys, Inc.) to maintain consistent timing. […]
Caspase 7 was prepared in buffer (50 mM HEPES pH 7.5, 50 mM KCl, 200 mM NaCl, 10 mM DTT, 0.1% CHAPS) at a concentration of 66.6 nM and 3 uL was dispensed to all wells using black solid Kalypsys 1536-well plates. […] The plates were then exposed using 405 nm excitation/520 nm emission filters for 4 sec and read at 20 sec intervals for 3 min. […]
Concentration-response curves were fitted to the data calculated from slope of the linear regression of fluorescent intensity versus time (the rate). The concentration-effect curves were then classified based on curve quality (r2), response magnitude and degree of measured activity. […] Inconclusive compounds had appreciable concentration-dependent effects on both the measured rate and the interpolated basal fluorescence intensity at the start of the reaction but where the basal fluorescent intensity was marginal (e.g. < 10-fold). […]
Consider `N#CC1=C(N)Oc2cc(O)ccc2C1C1CCCCC1` (stereo not drawn), for which the Potency is 25.1 µM (active).

For `Cc1nc2c(C(=O)NCc3ccc4c(c3)OCO4)c[nH]n2c(=O)c1Cc1ccccc1F`, the Potency result is “inactive”.

For `CCN1C(=O)/C(=C2/Sc3ccccc3N2CCCS(=O)(=O)O)SC1=S`, the Potency entry is “inactive”.
